Test results as given in PubChem BioAssay.
Calls of active or inactive are those of the source. Unless noted, the rule behind the calls is not given here.

Legend:
[1] = resazurin metabolic signal in HepG2 cells – cell-based, resazurin fluorescence, 24 h, PK04 Diversity Set, profiling panel (AID 1172); settings: HepG2 viability, higher = more signal
[2] = budding yeast growth changes without added modifier – OD600, strain BY4716, 24 h, basal condition, primary screen (AID 1173); settings: S. cerevisiae BY4716 growth, OD600, 24 h; higher = more signal, called active from +8 up or from −8 down
[3] = viability profiling in MM1S myeloma cells – cell-based, resazurin fluorescence, basal, 24 h, PK04 Diversity Set, profiling panel (AID 1174); settings: higher = more signal, called active from +8 up or from −8 down;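 note: MM1S multiple myeloma cell line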
[4] = target: Dihydroorotate dehydrogenase (quinone), mitochondrial (Plasmodium falciparum (isolate 3D7)) (UniProt Q08210); assay: inhibition of P. falciparum DHODH – biochemical, C-terminal His tag, absorbance 600 nm, primary screen (AID 1175); settings: PfDHODH enzyme, DCIP absorbance 600 nm; higher = more signal, called active from +8 up or from −8 down;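 note: recombinant parasite enzyme with a five histidine tag at its C terminus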
[5] = inhibition of PAO1 biofilm formation – strain PAO1, LB-PBS medium, absorbance 600 nm, primary screen (AID 1176); settings: P. aeruginosa PAO1 growth/biofilm, A600, 12 h; higher = more signal
[6] = growth modulation of vineyard yeast isolate – strain RM11-1a, OD600, basal, 24 h, primary screen (AID 1177);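 note: cultures grown under basal conditions with no added stressor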; settings: S. cerevisiae RM11-1a growth, OD600, 24 h; higher = more signal, called active from +8 up or from −8 down
[7] = growth of efflux-deficient E. coli DRC39 – strain DRC39, OD650, 24 h, E. coli filamentation inducers, primary screen (AID 1178);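 note: growth measured as culture turbidity by optical density at 650 nm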; settings: E. coli DRC39 acrAB, higher = more signal, called active from +8 up or from −8 down
[8] = growth of efflux-deficient E. coli DRC39 – strain DRC39, OD650, 48 h, E. coli filamentation inducers, primary screen (AID 1179);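 note: screen aims at cell division blockers that make cells filament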; settings: E. coli DRC39 delta-acrAB growth, higher = more signal, called active from +8 up or from −8 down
[9] = viability profiling in RPMI8226 myeloma cells – cell-based, resazurin fluorescence, basal, 24 h, PK04 Diversity Set, profiling panel (AID 1180); settings: higher = more signal;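 note: RPMI8826 multiple myeloma cell line at 5000 cells per well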
[10] = target: E3 ubiquitin-protein ligase XIAP (Homo sapiens) (UniProt P98170); assay: small molecules binding XIAP protein – biophysical, small-molecule microarray, fluorescence 635 nm, primary screen (AID 1181); settings: higher = more signal;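 note: score merges 667 nm emission and signal to noise over triplicate slides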
[11] = system: XIP peptide (Xip251-270) binding; assay: XIP fragment 251-270 binding compounds – biochemical, small-molecule microarray, fluorescence 635/667 nm, 0.1 µg/mL protein, primary screen (AID 1182); settings: fluorescent protein binding, 635 nm, higher = more signal, called active from +8 up or from −8 down
XIP peptide (Xip251-270) = assay: compounds binding XIP fragment 251-270 – biochemical, small-molecule microarray, fluorescence 635/667 nm, 0.5 µg/mL protein, primary screen (AID 1183); settings: fluorescence 635 nm, higher = more signal
[12] = blood-stage malaria parasite viability loss – strain 3D7, DAPI fluorescence, 100 nL, primary screen (AID 1184);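 note: parasites grown inside human red blood cells in medium with human serum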; settings: P. falciparum 3D7 growth, 3 d, higher = more signal
[13] = target: Homeobox protein Hox-A13 (Mus musculus) (UniProt Q62424); assay: disruptors of Hoxa13 oligonucleotide interaction – biochemical, fluorescence polarization, labeled oligonucleotide, primary screen (AID 1185); settings: Hoxa13:DNA binding, 15 min, higher = more signal, called active from +8 up or from −8 down
[14] = blockers of DNA damage checkpoint Chk1 activation – imaging, HeLa, hydroxyurea, phospho-Chk1 antibody, percent positive cells, primary screen (AID 1186); settings: hydroxyurea-induced phospho-Chk1 immunofluorescence imaging, higher = more signal
[15] = blockers of DNA damage checkpoint Chk1 activation – imaging, HeLa, hydroxyurea, phospho-Chk1 nuclear intensity, primary screen (AID 1187); settings: hydroxyurea-induced phospho-Chk1 immunofluorescence imaging, higher = more signal

Chain of Homeobox protein Hox-A13 (Mus musculus) (Q62424 whole entry, looked up): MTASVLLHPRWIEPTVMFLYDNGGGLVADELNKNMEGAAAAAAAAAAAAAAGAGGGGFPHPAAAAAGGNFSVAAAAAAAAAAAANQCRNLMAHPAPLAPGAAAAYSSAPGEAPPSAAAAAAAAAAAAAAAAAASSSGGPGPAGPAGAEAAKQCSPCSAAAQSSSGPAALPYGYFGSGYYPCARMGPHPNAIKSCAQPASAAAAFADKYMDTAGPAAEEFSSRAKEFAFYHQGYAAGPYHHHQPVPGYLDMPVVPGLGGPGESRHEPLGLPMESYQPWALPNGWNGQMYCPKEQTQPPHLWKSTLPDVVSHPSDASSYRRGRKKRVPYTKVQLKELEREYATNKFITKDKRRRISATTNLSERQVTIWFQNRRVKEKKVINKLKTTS
Chain of E3 ubiquitin-protein ligase XIAP (Homo sapiens) (P98170 whole entry, looked up, the tested form may be a part): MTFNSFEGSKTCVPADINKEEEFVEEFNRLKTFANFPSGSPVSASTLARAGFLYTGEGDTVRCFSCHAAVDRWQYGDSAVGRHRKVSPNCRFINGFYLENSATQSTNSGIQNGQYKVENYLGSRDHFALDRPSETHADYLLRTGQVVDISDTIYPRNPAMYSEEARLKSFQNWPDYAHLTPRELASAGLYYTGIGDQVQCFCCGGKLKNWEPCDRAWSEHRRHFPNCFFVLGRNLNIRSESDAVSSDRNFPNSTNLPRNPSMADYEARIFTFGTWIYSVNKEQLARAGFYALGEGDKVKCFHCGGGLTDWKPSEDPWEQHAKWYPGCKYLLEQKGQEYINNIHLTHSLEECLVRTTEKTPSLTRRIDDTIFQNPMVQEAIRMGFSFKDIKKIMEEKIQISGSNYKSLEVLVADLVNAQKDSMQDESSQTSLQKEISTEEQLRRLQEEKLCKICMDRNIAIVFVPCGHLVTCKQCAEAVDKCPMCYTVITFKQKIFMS
Chain of Dihydroorotate dehydrogenase (quinone), mitochondrial (Plasmodium falciparum (isolate 3D7)) (Q08210 whole entry, looked up): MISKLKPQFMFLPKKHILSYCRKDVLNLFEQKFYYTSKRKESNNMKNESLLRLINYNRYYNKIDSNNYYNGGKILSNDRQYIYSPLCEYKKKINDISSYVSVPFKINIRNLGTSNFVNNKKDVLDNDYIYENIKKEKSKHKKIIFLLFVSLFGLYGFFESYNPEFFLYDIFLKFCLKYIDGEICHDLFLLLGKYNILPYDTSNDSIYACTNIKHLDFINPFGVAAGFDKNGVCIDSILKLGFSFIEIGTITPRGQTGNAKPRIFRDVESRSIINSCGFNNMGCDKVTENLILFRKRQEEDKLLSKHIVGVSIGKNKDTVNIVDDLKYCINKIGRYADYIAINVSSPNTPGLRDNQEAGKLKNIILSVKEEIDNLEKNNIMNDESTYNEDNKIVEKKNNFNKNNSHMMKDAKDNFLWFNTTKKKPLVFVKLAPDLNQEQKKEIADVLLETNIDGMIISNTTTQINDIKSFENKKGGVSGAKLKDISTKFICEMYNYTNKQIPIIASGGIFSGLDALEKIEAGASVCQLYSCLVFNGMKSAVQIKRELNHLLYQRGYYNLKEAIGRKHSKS

Row | Compound | z-score [1] | z-score [2] | z-score [3] | composite z-score [4] | z-score [5] | z-score [6] | z-score [7] | z-score [8] | z-score [9] | composite z-score [10] | composite z-score [11] | composite z-score (XIP peptide (Xip251-270)) | z-score [12] | z-score [13] | z-score [14] | z-score [15]
1 | CCCCC(=C=CC[C@@H](O)c1ccccc1OCCO)CCO | -0.202 | -2.07 (inactive) | 0.684 (inactive) | -0.782 (inactive) | 0.118 (inactive) | 0.853 (inactive) | 0.132 (inactive) | -0.0575 (inactive) | -0.552 | -0.24 | -0.247 (inactive) | 0.357 | -1.6 | -3.19 (inactive) | 0.525 (inactive) | 0.585 (inactive)
2 | CCCCN1CC=CC23O[C@@H]4/C=C\CCC(C)OC(=O)C4[C@H]2C(=O)N(CCCCCO)[C@@H]3C1=O (stereo not given in full) | 0.389 | 0.0305 (inactive) | 0.96 (inactive) | 0.18 (inactive) | 0.646 (inactive) | -0.0125 (inactive) | 0.511 (inactive) | 0.35 (inactive) | 0.05 | -0.0436 | -0.725 (inactive) | 0.552 | -0.232 | -4.53 (inactive) | -0.795 (inactive) | -0.518 (inactive)
3 | CN(C)C(=O)[C@]1(Cc2ccccc2CN=[N+]=[N-])N=C(c2ccc(OCCCO)cc2)O[C@@H]1c1ccccc1CN=[N+]=[N-] | -0.053 | -0.868 (inactive) | -1.19 (inactive) | 0.587 (inactive) | 1.06 (inactive) | -0.111 (inactive) | 0.187 (inactive) | -0.719 (inactive) | -1.1 | 0.0015 | 1.01 (inactive) | 0.637 | -2.68 | -0.212 (inactive) | -0.123 (inactive) | -0.249 (inactive)
4 | C=C(/C(=C/C[C@@H](OC(C)=O)c1ccc(OCCO)cc1)c1cnc2ccccc2c1)C(C)C | 1.22 | -2.05 (inactive) | -0.318 (inactive) | -7.29 (inactive) | -0.165 (inactive) | -1.87 (inactive) | 1.58 (inactive) | 0.79 (inactive) | 1.05 | 0.287 | 0.174 (inactive) | 0.178 | -3 | -4.09 (inactive) | -1.03 (inactive) | -0.163 (inactive)
5 | CC1(C)[C@@H]2CC(C(O)C3C=CC4C(=O)N(c5ccccc5)C(=O)C4N3Nc3ccccc3)=C[C@H]1C2 (stereo not given in full) | 0.0594 | -3.01 (inactive) | -0.852 (inactive) | 0.232 (inactive) | 0.711 (inactive) | -0.0064 (inactive) | -0.441 (inactive) | -0.328 (inactive) | -1.08 | 0.169 | 0.386 (inactive) | 0.576 | -0.0796 | -3.65 (inactive) | -0.583 (inactive) | -0.715 (inactive)
6 | COc1ccc(CCNC(=O)[C@@]2(Sc3ccc(C)cc3)CC(=O)N(C3CCCCC3)[C@@H]2c2ccc(CO)cc2I)cc1 | 0.594 | 0.0658 (inactive) | 0.175 (inactive) | 0.43 (inactive) | 1.34 (inactive) | -0.382 (inactive) | 0.258 (inactive) | 0.238 (inactive) | -1.2 | -0.276 | 0.0537 (inactive) | 0.753 | -2.12 | -1.88 (inactive) | 0.431 (inactive) | 1.23 (inactive)
7 | COc1ccc(C(=O)Nc2ccc(CN3C(=O)[C@@]4(O[C@@H](CCO)[C@H]([Si](C)(C)c5ccc(OC)cc5)[C@H]4C)c4ccccc43)cc2)cc1 | -4.21 | -3.8 (inactive) | -9.13 (active) | -0.851 (inactive) | 2.25 (inactive) | 3.08 (inactive) | 1.53 (inactive) | -0.0036 (inactive) | -5.97 | -0.172 | 0.264 (inactive) | 0.758 | -2.74 | -1.17 (inactive) | -0.0822 (inactive) | -0.0421 (inactive)
8 | C=CC[C@]1(C(=O)NCCCOC)N=C(c2ccc(OCCCO)cc2)O[C@H]1c1ccccc1N=[N+]=[N-] | 0.632 | 0.215 (inactive) | -0.894 (inactive) | 1.1 (inactive) | 1.79 (inactive) | 0.571 (inactive) | 0.961 (inactive) | -0.615 (inactive) | -1.04 | 0.262 | 0.403 (inactive) | 0.707 | -1.99 | -3.07 (inactive) | -0.432 (inactive) | 0.0181 (inactive)
9 | COCCOC(=O)N1C(=O)[C@@]2(c3cc(C#CC4=CCCCC4)ccc31)[C@H](C(=O)N1CCc3cc(OC)c(OC)cc3C1)[C@H]1C(=O)O[C@H](c3ccccc3)[C@H](c3ccccc3)N1[C@@H]2c1ccc(OCCO)cc1 | 0.149 | 1.18 (inactive) | 0.516 (inactive) | -0.352 (inactive) | 3.64 (inactive) | 1.38 (inactive) | 0.14 (inactive) | -0.316 (inactive) | 0.492 | -0.139 | 0.173 (inactive) | 0.383 | -2.09 | 3.59 (inactive) | 0.206 (inactive) | 0.631 (inactive)
10 | O=C1C2C=CC(C(O)C3CCCCC3)N(Nc3ccc([N+](=O)[O-])cc3)C2C(=O)N1c1ccccc1 (stereo not given) | -1.13 | 0.581 (inactive) | -0.772 (inactive) | 1.14 (inactive) | 0.409 (inactive) | 1.09 (inactive) | -0.915 (inactive) | -1.96 (inactive) | -0.675 | 0.242 | -0.375 (inactive) | 0.526 | -1.5 | -2.33 (inactive) | -0.0882 (inactive) | -0.177 (inactive)
